# Measured values: PubChem BioAssay
# “And” between values parts separate entries of the source, which are not always exact repeats. Equal values may be shown once. Inconclusive results are not listed. The source made the active and inactive calls. Unless noted, no rule for the calls is given here.
# How the values were obtained:
# [1] = molecular target: ATP-dependent translocase ABCB1 (Homo sapiens) (UniProt P08183); assay: P-glycoprotein substrate transport blockade – cell-based (AID 377; in the data active = fluorescence slope change above about 50%); conditions: MDR1-expressing cells, fluorescent substrate accumulation slope; stronger effect = higher value; concentration not given here
# Chain of ATP-dependent translocase ABCB1 (Homo sapiens) (P08183 whole entry, looked up): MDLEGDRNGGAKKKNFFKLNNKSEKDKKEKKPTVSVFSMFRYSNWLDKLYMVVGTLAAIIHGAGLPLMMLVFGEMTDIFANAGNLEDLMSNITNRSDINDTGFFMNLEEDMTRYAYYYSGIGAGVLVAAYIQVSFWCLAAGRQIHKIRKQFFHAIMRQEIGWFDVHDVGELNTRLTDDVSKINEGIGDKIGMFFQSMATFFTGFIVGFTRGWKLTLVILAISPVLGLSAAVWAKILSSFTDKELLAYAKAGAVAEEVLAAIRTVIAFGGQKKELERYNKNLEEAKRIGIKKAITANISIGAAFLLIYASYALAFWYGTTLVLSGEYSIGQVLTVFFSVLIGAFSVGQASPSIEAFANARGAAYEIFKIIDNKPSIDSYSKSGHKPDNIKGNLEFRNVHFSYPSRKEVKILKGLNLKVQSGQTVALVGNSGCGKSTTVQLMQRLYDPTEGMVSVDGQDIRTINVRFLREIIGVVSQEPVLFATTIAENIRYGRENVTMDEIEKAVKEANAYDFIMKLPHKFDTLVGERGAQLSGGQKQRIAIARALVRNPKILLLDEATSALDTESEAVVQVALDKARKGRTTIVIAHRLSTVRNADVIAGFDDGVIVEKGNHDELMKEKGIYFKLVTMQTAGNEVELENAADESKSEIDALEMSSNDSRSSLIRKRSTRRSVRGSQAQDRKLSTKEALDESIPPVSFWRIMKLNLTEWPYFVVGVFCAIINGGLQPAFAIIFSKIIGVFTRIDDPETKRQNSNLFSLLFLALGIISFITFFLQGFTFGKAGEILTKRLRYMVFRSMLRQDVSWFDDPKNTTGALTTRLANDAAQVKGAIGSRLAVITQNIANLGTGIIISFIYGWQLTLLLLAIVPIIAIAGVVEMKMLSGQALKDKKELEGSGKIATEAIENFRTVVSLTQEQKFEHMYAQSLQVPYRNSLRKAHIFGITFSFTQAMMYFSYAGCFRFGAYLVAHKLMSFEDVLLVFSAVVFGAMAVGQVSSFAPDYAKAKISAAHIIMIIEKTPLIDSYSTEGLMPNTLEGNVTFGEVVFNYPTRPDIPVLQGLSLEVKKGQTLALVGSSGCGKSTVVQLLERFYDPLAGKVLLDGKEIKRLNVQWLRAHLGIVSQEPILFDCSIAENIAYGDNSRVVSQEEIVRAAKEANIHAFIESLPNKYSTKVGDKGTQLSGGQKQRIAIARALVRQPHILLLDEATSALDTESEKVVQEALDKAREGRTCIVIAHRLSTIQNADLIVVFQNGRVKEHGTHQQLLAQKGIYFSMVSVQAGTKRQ
# [2] = GFP-Q80 aggregate reduction, neuronal-like cells, cell-based, NGF-treated PC12, GFPQ80 (AID 1614); conditions: PC12 NGF-treated GFP-polyQ80 inclusion reduction;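 also: lower means fewer inclusions and 0 means no inclusions at all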
# [3] = viability loss in pontine glioma line – cell-based, SU-DIPG-XVII, MIPE5.0, CellTiter-Glo, qHTS, dose response (AID 1347060; cut-off not given, nearly all actives have AC50 up to about 26 µM); conditions: CellTiter-Glo ATP luminescence
# [4] = viability loss in pontine glioma line – cell-based, SU-DIPG-XIII, MIPE4.0, CellTiter-Glo, qHTS, dose response (AID 1347061; cut-off not given, nearly all actives have AC50 up to about 37 µM;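 also: cells exposed to compound for 48 hours before readout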); conditions: CellTiter-Glo ATP luminescence
# [5] = viability loss in pontine glioma line – cell-based, JHH-DIPG-1, MIPE4.0, CellTiter-Glo, qHTS, dose response (AID 1347062; cut-off not given, nearly all actives have AC50 up to about 27 µM;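 as to AC50: cells exposed to compound for two days before readout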); conditions: JHH-DIPG-1 viability, CellTiter-Glo ATP luminescence
# [6] = viability loss in pontine glioma line – cell-based, SU-DIPG-IV, MIPE4.0, CellTiter-Glo, qHTS, dose response (AID 1347063; cut-off not given, nearly all actives have AC50 up to about 30 µM;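 also: compound exposure lasted 48 hours before the viability readout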); conditions: CellTiter-Glo ATP luminescence
# [7] = viability loss in pontine glioma line – cell-based, SU-DIPG-XIII, MIPE5.0, CellTiter-Glo, qHTS, dose response (AID 1347064; cut-off not given, nearly all actives have AC50 up to about 23 µM); conditions: CellTiter-Glo ATP luminescence
# [8] = viability loss in pontine glioma line – cell-based, SU-DIPG-XXV, MIPE5.0, CellTiter-Glo, qHTS, dose response (AID 1347065; cut-off not given, nearly all actives have AC50 up to about 26 µM;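 also: cells exposed to compound for 48 hours before ATP readout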); conditions: CellTiter-Glo ATP luminescence
# [9] = growth inhibition of DIPG cells – cell-based, MIPE4.0 library, CellTiter-Glo luminescence, qHTS (AID 1347066; cut-off not given, nearly all actives have AC50 up to about 30 µM;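 also: cells exposed to compound for 48 hours before readout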); conditions: SU-DIPG-VI viability, CellTiter-Glo ATP luminescence
# [10] = compounds altering circadian rhythm period length – cell-based, LOPAC library, luminescence reporter (AID 2774); conditions: circadian reporter cells, at 7 µM, actives lie on both sides;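 also: values are relative to mean of DMSO wells on each plate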
# [11] = system: Hepatitis C virus NS3 helicase; assay: blockers of NS3h binding to ssDNA – biochemical, fluorescence polarization, LOPAC1280 library, primary screen (AID 687035; in the data active = inhibition above about 37%); conditions: Purified HCV NS3 helicase, Cy5-dT15 ssDNA binding fluorescence polarization; stronger effect = higher value; concentration not given here
# [12] = compounds altering Cy5-DNA-NS3h complex signal – biochemical, LOPAC1280, artefact control for HCV NS3 helicase inhibitor project (AID 687037); conditions: Cy5-DNA-NS3h complex fluorescence interference counterscreen
# [13] = system: Neuropilin-2 / VEGF-C interaction (human); assay: small molecules blocking Neuropilin-2/VEGF-C interaction – biochemical, microplate binding format, z-score (AID 743281); conditions: microplate NRP2/VEGF-C binding assay; stronger effect = lower value
# [14] = JHH-DIPG-1 glioma cell viability, MIPE5.0 library, CellTiter-Glo luminescence, qHTS (AID 1347067; cut-off not given, nearly all actives have AC50 up to about 26 µM;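 also: cells exposed to compound for 48 hours before readout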); conditions: JHH-DIPG-1 glioma viability, CellTiter-Glo ATP luminescence
# [15] = growth inhibition of DIPG cells – cell-based, MIPE5.0 library, qHTS (AID 1347068; cut-off not given, nearly all actives have IC50 up to about 30 µM); conditions: SU-DIPG-XXV viability
# [16] = growth inhibition, single agent or in combination, cell-based, chromothripsis tumors, cisplatin or BGB combos (AID 1671449; in the data active = inhibition above about 80%;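 also: cells exposed for 96 hours; 0% = vehicle DMSO and 100% = killing by high DMSO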); conditions: LFS_MB_P medulloblastoma cells
# [17] = growth inhibition, single agent and combos, cell-based, chromothripsis tumors, cisplatin or BGB combos (AID 1671450; in the data active = inhibition above about 80%;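 also: cells exposed to compound for four days; 0% = vehicle DMSO and 100% = cell killing by high DMSO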); conditions: HDN33 neuroblastoma cells, stronger effect = higher value
# [18] = growth inhibition, single agents and combos, ICB984, cell-based, cisplatin or BGB combos, synergistic combos for chromothripsis tumors (AID 1671451); conditions: ICB984 medulloblastoma cells, drug combinations, stronger effect = higher value;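 also: cells exposed for 96 hours before readout; 0% = vehicle DMSO and 100% = killing by high DMSO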
# [19] = growth inhibition, single agents and combos, HTB85, cell-based, BGB or cisplatin IC20 combos, synergistic combos for chromothripsis tumors (AID 1671453; in the data active = inhibition above about 80%;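 also: cells exposed for 96 hours before readout; 0% = vehicle DMSO and 100% = high DMSO killing control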); conditions: HTB85 osteosarcoma cells, drug combinations, stronger effect = higher value
# [20] = at 0.5 µM, stronger effect = higher value
# [21] = measured here: combination with BGB IC20, at 0.005 µM
# [22] = measured here: combination with BGB IC40, at 0.005 µM
# [23] = measured here: combination with BGB IC40, at 0.05 µM
# [24] = measured here: combination with cisplatin, at 0.5 µM, stronger effect = higher value
# [25] = measured here: combination with cisplatin, at 5 µM, stronger effect = higher value
# [26] = measured here: with BGB IC20 combination, at 0.5 µM
# [27] = measured here: with cisplatin IC20 combination, at 0.5 µM
# [28] = measured here: 5 uM single agent, at 5 µM
# [29] = measured here: with BGB IC20, at 0.5 µM
# [30] = measured here: with BGB IC20, at 5 µM
# [31] = measured here: with cisplatin IC20, at 0.5 µM
# [32] = measured here: with cisplatin IC20, at 5 µM
smiles,measurement,setting,value
CCCc1cc(=O)[nH]c(=S)[nH]1,fluorescence slope change,[1],-6.8% (inactive)
same,inclusion score,[2],2
same,outcome,[3],inactive
same,outcome,[4],inactive
same,outcome,[5],inactive
same,outcome,[6],inactive
same,outcome,[7],inactive
same,outcome,[8],inactive
same,outcome,[9],inactive
CC1=NS(=O)(=O)c2cc(Cl)ccc2N1,fluorescence slope change,[1],82.3% (active)
same,period change,[10],0.13 h (inactive)
same,inhibition,[11],-1% (inactive)
same,fluorescence ratio (interference),[12],1 (inactive)
same,z-score,[13],-0.142 (inactive)
CC(C[N+](C)(C)C)OC(N)=O (configuration not stated),inclusion score,[2],2
same,period change,[10],-0.04 h (inactive)
same,inhibition,[11],-2% (inactive)
same,fluorescence ratio (interference),[12],1 (inactive)
same,outcome,[3],inactive
same,outcome,[4],inactive
same,outcome,[5],inactive
same,outcome,[9],inactive
same,outcome,[14],inactive
same,outcome,[15],inactive
COc1ccc(Cl)cc1C(=O)NCCc1ccc(S(=O)(=O)NC(=O)NC2CCCCC2)cc1,fluorescence slope change,[1],105% (active)
same,inclusion score,[2],2
same,period change,[10],0.16 h (inactive)
same,inhibition,[11],1% (inactive)
same,fluorescence ratio (interference),[12],1 (inactive)
NCCc1ccc(O)c(O)c1,inclusion score,[2],2
same,period change,[10],-0.01 h (inactive)
same,inhibition,[11],-4% (inactive)
same,fluorescence ratio (interference),[12],1 (inactive)
same,outcome,[3],inactive
same,outcome,[4],inactive
same,outcome,[6],inactive
same,outcome,[9],inactive
same,outcome,[14],inactive
same,outcome,[15],inactive
CS(=O)(=O)OCCCCOS(C)(=O)=O,fluorescence slope change,[1],13.3% (inactive)
same,inclusion score,[2],2
same,outcome,[3],inactive
same,outcome,[4],inactive
same,outcome,[5],inactive
same,outcome,[6],inactive
same,outcome,[8],inactive
same,outcome,[9],inactive
same,outcome,[14],inactive
same,outcome,[15],inactive
same,inhibition,[16]; [20],-1.82% (inactive) and -6.92% (inactive)
same,inhibition,[16]; [21],-22.1% and -20.3%
same,inhibition,[16]; [22],-24.6% and 29.3%
same,inhibition,[16]; [23],-40.6% and 3.42%
same,inhibition,[16]; [24],1.85% and -16.8%
same,inhibition,[16]; [25],-55.6% and 0.647%
same,inhibition,"[17]; BGB combo, at 5 µM",-31.6% and -3.19%
same,inhibition,[17]; at 0.5 µM,-10.4% (inactive) and -1.57% (inactive)
same,inhibition,"[17]; cisplatin combo, at 5 µM",-3.41% and -6.58%
same,inhibition,[17]; [26],-9.64% and 2.06%
same,inhibition,[17]; [27],-8.9% and -4.87%
same,inhibition,"[17]; single agent, at 5 µM",0.973% and 14.4%
same,inhibition,"[18]; BGB IC20 combo, at 0.005 µM",-15.4% and -25.1%
same,inhibition,"[18]; BGB IC40 combo, at 0.005 µM",-13.7% and -14%
same,inhibition,"[18]; BGB IC40 combo, at 0.05 µM",-7.43% and 3.18%
same,inhibition,[18]; at 0.5 µM,-25.5% (inactive) and -7% (inactive)
same,inhibition,"[18]; cisplatin combo, at 0.05 µM",-11.3% and 3.18%
same,inhibition,"[18]; cisplatin combo, at 0.5 µM",-9.08% and -3.26%
same,inhibition,"[18]; cisplatin combo, at 5 µM",-50.4% and -16.4%
same,inhibition,[18]; [28],-29.1% and 6.4%
same,inhibition,[19]; at 0.5 µM,-4.73% (inactive) and 3.45% (inactive)
same,inhibition,[19]; [29],-9.57% and -1.65%
same,inhibition,[19]; [30],-6.08% and 4.44%
same,inhibition,[19]; [31],-0.002% and 1.89%
same,inhibition,[19]; [32],-32.8% and 17%
same,inhibition,"[19]; single agent, at 5 µM",-0.247% and 3.08%
CC12CC3CC(C)(C1)CC(N)(C3)C2,inclusion score,[2],2
same,period change,[10],0.205 h (inactive)
same,inhibition,[11],-2% (inactive)
same,fluorescence ratio (interference),[12],1 (inactive)
same,outcome,[13],inactive
same,AC50,[5],3.32 µM (active)
same,outcome,[8],inactive
same,outcome,[9],inactive
same,outcome,[14],inactive
same,outcome,[15],inactive
CC(=O)OCC(CCn1cnc2cnc(N)nc21)COC(C)=O,z-score,[13],-0.315 (inactive)
same,outcome,[3],inactive
same,outcome,[4],inactive
same,outcome,[5],inactive
same,outcome,[6],inactive
same,outcome,[8],inactive
same,outcome,[9],inactive
same,outcome,[14],inactive
same,outcome,[15],inactive
same,inhibition,[16]; [20],-15.4% (inactive)
same,inhibition,[16]; [21],-4.33%
same,inhibition,[16]; [22],-16.3%
same,inhibition,[16]; [23],-21.9%
same,inhibition,[16]; [24],-33%
same,inhibition,[16]; [25],-20.4%
same,inhibition,"[17]; BGB combo, at 5 µM",-6.25%
same,inhibition,[17]; at 0.5 µM,-3.67% (inactive)
same,inhibition,"[17]; cisplatin combo, at 5 µM",8.87%
same,inhibition,[17]; [26],-10.2%
same,inhibition,[17]; [27],4.72%
same,inhibition,"[17]; single agent, at 5 µM",-14.6%
same,inhibition,"[18]; BGB IC20 combo, at 0.005 µM",1.9%
same,inhibition,"[18]; BGB IC40 combo, at 0.005 µM",-6.07%
same,inhibition,"[18]; BGB IC40 combo, at 0.05 µM",-14.6%
same,inhibition,[18]; at 0.5 µM,-31.4% (inactive)
same,inhibition,"[18]; cisplatin combo, at 0.05 µM",-17.8%
same,inhibition,"[18]; cisplatin combo, at 0.5 µM",-37.3%
same,inhibition,"[18]; cisplatin combo, at 5 µM",-37.5%
same,inhibition,[18]; [28],-40.1%
same,inhibition,[19]; at 0.5 µM,-2.55% (inactive)
same,inhibition,[19]; [29],-18%
same,inhibition,[19]; [30],-24.7%
same,inhibition,[19]; [31],0.506%
same,inhibition,[19]; [32],-48.5%
same,inhibition,"[19]; single agent, at 5 µM",-10%
N[C@@H](Cc1cc(I)c(Oc2cc(I)c(O)c(I)c2)c(I)c1)C(=O)O,fluorescence slope change,[1],62.7% (active)
same,outcome,[3],inactive
same,outcome,[4],inactive
same,outcome,[5],inactive
same,outcome,[7],inactive
same,outcome,[8],inactive
same,outcome,[14],inactive
same,outcome,[15],inactive
CCN(CC)CCOC(=O)C1(C2CCCCC2)CCCCC1,period change,[10],0.005 h (inactive)
same,inhibition,[11],-4% (inactive)
same,fluorescence ratio (interference),[12],1 (inactive)
CN(C)CCC[C@@]1(c2ccc(F)cc2)OCc2cc(C#N)ccc21,z-score,[13],0.314 (inactive)
CC(C)(C)NCC(O)c1cc(O)cc(O)c1 (configuration not stated),fluorescence slope change,[1],23.2% (inactive)
same,inclusion score,[2],2
same,period change,[10],0.03 h (inactive)
same,inhibition,[11],-2% (inactive)
same,fluorescence ratio (interference),[12],1 (inactive)
C=C(CC)C(=O)c1ccc(OCC(=O)O)c(Cl)c1Cl,fluorescence slope change,[1],85.9% (active)
CC(=O)Nc1nnc(S(N)(=O)=O)s1,inclusion score,[2],2
same,period change,[10],0.15 h (inactive)
same,inhibition,[11],-1% (inactive)
same,fluorescence ratio (interference),[12],1 (inactive)
